According to PubChem BioAssay (NCATS):
Inconclusive results are not listed. Activity calls are given as the source filed them. The call rests on the fitted dose curve; in most records, active means well fitted curve in the direction sought with a large enough effect; inconclusive means small, poorly fitted or top-dose-only effect, or another doubt; inactive means no such curve, though single readings can be large; an effect the other way counts as inactive or inconclusive.

What was measured:
[1] = Quantitative highthroughput screen to assess conditional lethalithy of NOMO1 cells grown in RPMI1640 with dialyzed fetal bovine serum (RPMI+ds) (AID 1963877); further: nearly all actives have a fitted effect of over 30% in size; further: potency means the concentration at half of the fitted maximal effect;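 on viability: series mostly up to about 46 µM; 100% = DMSO control wells and 0% = empty wells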
Summary of the method: (§1)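 Each medium arm—HPLM with 10% dialyzed FBS, or RPMI1640 with 5 mM glucose and 10% untreated or dialyzed FBS—was screened against an 11-point, 3-fold compound titration for 48 h at 37 °C, with CellTiter-Glo luminescence as endpoint.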

[2] = Quantitative highthroughput screen to assess conditional lethalithy of NOMO1 cells grown in Human Plasma-Like Medium with dialyzed fetal bovine serum (HPLM+ds) (AID 1963878);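 further: 100% = DMSO wells and 0% = empty wells on each plate; nearly all actives have a fitted effect of over 35% in size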
Summary of the method: as §1

[3] = Quantitative highthroughput screen to assess conditional lethalithy of P12 Ichikawa cells grown in Human Plasma-Like Medium with dialyzed fetal bovine serum (HPLM+ds) (AID 1963879); conditions: Potency: viability; further: series mostly up to about 46 µM; nearly all actives have a fitted effect of over 35% in size
Summary of the method: as §1

[4] = Quantitative highthroughput screen to assess conditional lethalithy of SEM cells grown in Human Plasma-Like Medium with dialyzed fetal bovine serum (HPLM+ds) (AID 1963882); further: series mostly up to about 46 µM; nearly all actives have a fitted effect of over 35% in size
Summary of the method: as §1

[5] = Quantitative highthroughput screen to assess conditional lethalithy of SEM cells grown in RPMI1640 with dialyzed fetal bovine serum (RPMI+ds) (AID 1963884);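 further: series mostly up to about 46 µM; 100% = DMSO control wells and 0% = empty wells without cells; nearly all actives have a fitted effect of over 35% in size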
Summary of the method: as §1

[6] = Quantitative highthroughput screen to assess conditional lethalithy of NOMO1 cells grown in RPMI1640 with untreated serum (RPMI+s) (AID 1963876); further: nearly all actives have a fitted effect of over 35% in size; further: potency means the concentration at half of the fitted maximal effect;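 on viability: 100% = DMSO wells and 0% = empty wells without cells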
Summary of the method: as §1

[7] = Quantitative highthroughput screen to assess conditional lethalithy of P12 Ichikawa cells grown in RPMI1640 with dialyzed fetal bovine serum (RPMI+ds) (AID 1963880); conditions: Potency: P12-Ichikawa viability
Summary of the method: as §1

[8] = Quantitative highthroughput screen to assess conditional lethalithy of P12 Ichikawa cells grown in RPMI1640 with untreated serum (RPMI+s) (AID 1963881); conditions: Potency: viability
Summary of the method: as §1

[9] = Quantitative highthroughput screen to assess conditional lethalithy of SEM cells grown in RPMI1640 with unreated serum (RPMI+s) (AID 1963883); further: nearly all actives have a fitted effect of over 35% in size; further: potency means the concentration at half of the fitted maximal effect;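 on viability: 100% = DMSO wells and 0% = empty wells without cells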
Summary of the method: as §1

[10] = Cellular viability qHTS for adrenocortical cancer (ACC) cell line SW-13 (AID 1963989); conditions: SW-13 ACC cells viability, CellTiter-Glo, 48 h; activity (max response): active compounds read low;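 further: cells grown in serum-free medium with ITS supplement; on the % scale 0 is the no-effect control and ±100 the full control effect; nearly all actives have a fitted effect of over 65% in size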
Summary of the method: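 Viability was read as CellTiter-Glo luminescence after 48 h compound treatment (up to 46 uM final) of SW-13 cells grown serum-free; titration curves were fit with a four-parameter logistic model to give IC50 and efficacy.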

[11] = Cellular viability qHTS for adrenocortical cancer (ACC) cell line NCI-H295R (AID 1963990);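 further: 0% = DMSO only wells and -100% = full killing with cytotoxic reference compound; nearly all actives have a fitted effect of over 60% in size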
Summary of the method: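 CellTiter-Glo ATP luminescence, read 48 h after compound addition, measured viability of NCI-H295R adrenocortical cells grown serum-free with ITS. Final concentrations spanned up to 46 uM. Data normalized to DMSO and doxorubicin, fitted for IC50 and maximal response.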

CCOC(=O)c1c(CSc2ccccc2)n(C)c2cc(Br)c(O)c(CN(C)C)c12
active: Potency [1] 16.6 µM
inactive: Potency [2] | Potency [3] | Potency [4] | Potency [5]

COc1ccc(CCC(=O)c2c(O)cc(O[C@@H]3O[C@H](CO)[C@@H](O)[C@H](O)[C@@H]3O[C@@H]3O[C@@H](C)[C@H](O)[C@@H](O)[C@@H]3O)cc2O)cc1O
inactive: Potency [7] | Potency [8] | Potency [4] | Potency [9] | Potency [5]
active: Potency [6] 13.2 µM

CC(=O)N1CCN(c2ccc(OC[C@H]3CO[C@](Cn4ccnc4)(c4ccc(Cl)cc4Cl)O3)cc2)CC1
inactive: Potency [1] | Potency [2]

CN(C)CCN(Cc1ccc(Cl)cc1)c1ccccn1
inactive: Potency [1] | Potency [2] | Potency [3] | Potency [7] | Potency [8] | Potency [9] | Potency [5] | activity (max response) [10] -3.95% | Potency [11]

O=C1CCc2cc(OCCCCc3nnnn3C3CCCCC3)ccc2N1
inactive: Potency [1] | Potency [2] | Potency [3] | Potency [7] | Potency [8] | Potency [4] | Potency [9] | Potency [5] | Potency [11]

CC1(C)OC2CC3C4CC(F)C5=CC(=O)C=CC5(C)C4C(O)CC3(C)[C@]2(C(=O)CO)O1 (some centres undefined)
inactive: Potency [1] | Potency [2]

O=C1Nc2ccc(Cl)cc2C(C#CC2CC2)(C(F)(F)F)O1 (centres undefined)
inactive: Potency [1] | Potency [2] | Potency [4] | Potency [9]

CC=CC[C@@H](C)C(=O)[C@H]1C(=O)N[C@@H](C(C)C)C(=O)N(C)CC(=O)N(C)[C@@H](CC(C)C)C(=O)N[C@@H](C(C)C)C(=O)N(C)[C@@H](CC(C)C)C(=O)N[C@@H](C)C(=O)N[C@H](C)C(=O)N(C)[C@@H](CC(C)C)C(=O)N(C)[C@@H](CC(C)C)C(=O)N(C)[C@@H](C(C)C)C(=O)N1C
inactive: Potency [6]
active: Potency [9] 14.8 µM
